PolyA inhibitor – polyadenylation inhibitors in yeast reporter cells, primary screen, luminescence, S. cerevisiae. activity score, % at 12 µM. 300,000 tested, 0.02% active. S. cerevisiae SKY197-pL101 polyadenylation reporter, beta-gal luminescence; efflux-impaired pdr1/pdr3 knockout yeast; score 100 = 6 SD above DMSO;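 active = lowest replicate activity score at least 50, where 100 means six control SD above control mean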;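 also: yeast exposed to compound for 9 h at 30 °C; higher score means more reporter readthrough which indicates perturbed polyadenylation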
NALP3 yeast inh – NALP3 inflammasome inhibitors in reconstituted yeast, primary screen, luminescence, uHTS | Yeast reconstituted NLRP3/ASC/caspase-1, beta-gal luminescence, 24 h | inhibition, % at 10 µM | 330,000 tested, 0.39% active | AID 2825, 2010;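 active = inhibition of 50% or more; inactive = inhibition below 50%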
EBNA-1 inh – EBNA-1 DNA-binding inhibitors, primary screen, biochemical, fluorescence polarization | AID 1950, 2009 | inhibition, % at 14.8 µM | 300,000 tested, 0.34% active; in the data active = inhibition above about 28%
dFosB act-1 – activators of delta FosB homodimer, primary screen, biochemical, fluorescence polarization, TAMRA-CDK5 oligo, single point. Protein FosB (Mus musculus), P13346. purified delta FosB; percent of positive-control signal above neutral wells. activation, % at 25 µM. 340,000 tested, 0.99% active;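 active = mean activation above about 17%, with every replicate also reaching it, limit read from the data, passing the limit was not always enough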
Target sequence (P13346 whole entry, looked up): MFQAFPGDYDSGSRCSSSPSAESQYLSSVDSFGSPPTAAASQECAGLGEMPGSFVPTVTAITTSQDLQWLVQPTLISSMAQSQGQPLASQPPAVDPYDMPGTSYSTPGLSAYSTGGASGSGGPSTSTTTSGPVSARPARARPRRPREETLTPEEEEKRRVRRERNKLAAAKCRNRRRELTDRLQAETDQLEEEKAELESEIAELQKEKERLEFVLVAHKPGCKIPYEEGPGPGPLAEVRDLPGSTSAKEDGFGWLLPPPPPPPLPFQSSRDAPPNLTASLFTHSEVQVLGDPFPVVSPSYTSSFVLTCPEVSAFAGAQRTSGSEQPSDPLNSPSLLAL
ZTA DNA inh – counter-screen for EBNA-1 inhibitors: inhibitors of Epstein-Barr virus ZTA; ZTA-DNA binding, fluorescence polarization; inhibition, % at 11 µM; P03206; 320,000 tested, 0.15% active; in the data active = inhibition above about 33%
Target sequence (P03206 whole entry, looked up): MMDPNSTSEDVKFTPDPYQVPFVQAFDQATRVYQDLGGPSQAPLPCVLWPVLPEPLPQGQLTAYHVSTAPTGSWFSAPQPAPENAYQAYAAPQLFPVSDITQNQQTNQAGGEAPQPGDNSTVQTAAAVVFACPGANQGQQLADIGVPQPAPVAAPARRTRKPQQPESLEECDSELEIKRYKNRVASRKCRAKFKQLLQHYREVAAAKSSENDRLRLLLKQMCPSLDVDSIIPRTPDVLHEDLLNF
NALP1 yeast inh – NALP1 inflammasome inhibitors in reconstituted yeast, colorimetric, S. cerevisiae, triplicate retest; S. cerevisiae NALP1/ASC/caspase-1 growth, X-gal OD620, 72 h; inhibition, % at 10 µM; 280,000 tested, 0.61% active; AID 2071, 2009; in the data active = inhibition mostly above about 24%, no sharp cut-off; inactive = mostly below about 32%
dFosB act-2 – activators of mouse delta FosB DNA binding, confirmation, biochemical, fluorescence polarization, TAMRA-CDK5 oligo, cherry-picked samples | shares compounds with dFosB act-1 | purified delta FosB; normalised: neutral wells 0, positive control 100 | activation, % at 24.9 µM | 2,400 tested, under 10 active;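 active = highest replicate activation at or above 34% and every replicate reaching that threshold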;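 also: higher polarization means more probe DNA bound by delta FosB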
Numbers stand for hits. This is a sample that favours compounds with a hit; in the whole collection about 2.2% have one here.

CCN1CCN(C(=O)C2CCC(=O)N(Cc3cccc(C(F)(F)F)c3)C2)CC1 (configuration not stated) was read as PolyA inhibitor inactive, NALP3 yeast inh inactive, EBNA-1 inh inactive, dFosB act-1 inactive, ZTA DNA inh inactive and NALP1 yeast inh inactive.
`Cc1ccc(C(C)C)c(OCC(=O)NNC(=O)Cn2[nH]c(=O)c3ccccc3c2=O)c1` gave NALP3 yeast inh inactive, dFosB act-1 35, ZTA DNA inh inactive and dFosB act-2 inactive.
`CC(=O)Nc1ccc(NC(=O)c2ccc(-c3ccc([N+](=O)[O-])cc3)o2)cc1` gave PolyA inhibitor inactive, NALP3 yeast inh inactive, EBNA-1 inh inactive, dFosB act-1 29, ZTA DNA inh inactive, NALP1 yeast inh inactive and dFosB act-2 inactive.
Screening CCc1nnc(NC(=O)CCNC(=O)c2ccco2)s1 returned PolyA inhibitor inactive, NALP3 yeast inh inactive, EBNA-1 inh inactive, dFosB act-1 inactive, ZTA DNA inh inactive and NALP1 yeast inh inactive.
For O=C(Cn1cnc2sc3c(c2c1=O)CCCC3)NCC(=O)Nc1c(F)cccc1F the results were PolyA inhibitor inactive, NALP3 yeast inh inactive, EBNA-1 inh inactive, dFosB act-1 32, ZTA DNA inh inactive, NALP1 yeast inh inactive and dFosB act-2 inactive.
`O=C(NC(C(=O)N/N=C/c1cccc2ccccc12)c1n[nH]c(=O)c2ccccc12)c1ccccc1` (configuration not stated) gave PolyA inhibitor inactive, NALP3 yeast inh inactive, EBNA-1 inh inactive, dFosB act-1 28, ZTA DNA inh inactive, NALP1 yeast inh inactive and dFosB act-2 inactive.
For COc1ccc(C(=O)Nc2nc3cc(OC)c(OC)cc3c(=O)[nH]2)cc1 the results were NALP3 yeast inh inactive, EBNA-1 inh inactive, dFosB act-1 25, ZTA DNA inh inactive, NALP1 yeast inh inactive and dFosB act-2 inactive.
CC1(NC(=O)CCc2nc3sc4c(c3c(=O)[nH]2)CCCC4)CCS(=O)(=O)C1 (configuration not stated) was read as PolyA inhibitor inactive, NALP3 yeast inh inactive, EBNA-1 inh inactive, dFosB act-1 inactive and ZTA DNA inh inactive.
O=C(c1cc(-c2ccc(Cl)c(Cl)c2)on1)N1CCOCC1 was read as PolyA inhibitor inactive, NALP3 yeast inh inactive, EBNA-1 inh inactive, dFosB act-1 50, ZTA DNA inh inactive, NALP1 yeast inh inactive and dFosB act-2 inactive.
Screening O=C(NCC(c1ccco1)N1CCCC1)c1ccc(Cl)c(S(=O)(=O)N2CCc3ccccc32)c1 (configuration not stated) returned NALP3 yeast inh inactive, dFosB act-1 23, ZTA DNA inh inactive and dFosB act-2 inactive.
CCN(CC)CCOC(=O)c1cccc(Br)c1 was read as PolyA inhibitor inactive, NALP3 yeast inh inactive, EBNA-1 inh inactive, dFosB act-1 inactive, ZTA DNA inh inactive and NALP1 yeast inh inactive.
`CC(=O)N1CCN(C2=Nc3cccc4cccc2c34)CC1` gave PolyA inhibitor inactive, NALP3 yeast inh inactive, EBNA-1 inh inactive, dFosB act-1 17, ZTA DNA inh inactive, NALP1 yeast inh inactive and dFosB act-2 inactive.
`CN(C(=O)COC(=O)/C=C/c1ccc2ccccc2n1)c1c(N)n(Cc2ccccc2)c(=O)[nH]c1=O` gave NALP3 yeast inh inactive, dFosB act-1 23, ZTA DNA inh inactive and dFosB act-2 inactive.
COCCNC(=S)N1CCc2cc(OC)c(OC)cc2C1COc1ccc(F)cc1 (configuration not stated) was read as PolyA inhibitor inactive, NALP3 yeast inh inactive, EBNA-1 inh inactive, dFosB act-1 inactive, ZTA DNA inh inactive and NALP1 yeast inh inactive.
COc1ccc(-c2nnn(CC(=O)NCc3ccc4c(c3)OCO4)n2)cc1OC was read as PolyA inhibitor inactive, NALP3 yeast inh inactive, EBNA-1 inh inactive, dFosB act-1 29, ZTA DNA inh inactive, NALP1 yeast inh inactive and dFosB act-2 inactive.
Screening NC(=O)N/N=C/c1sc(N2CCCCC2)nc1-c1cccs1 returned PolyA inhibitor inactive, NALP3 yeast inh inactive, EBNA-1 inh inactive, dFosB act-1 inactive and ZTA DNA inh inactive.
Cc1cccc(C(=O)NNC(=O)c2cccc(C)c2)c1 was read as PolyA inhibitor inactive, NALP3 yeast inh inactive, EBNA-1 inh inactive, dFosB act-1 inactive, ZTA DNA inh inactive and NALP1 yeast inh inactive.
`COC(=O)c1ccc(/C=N/Nc2nc3ccccc3[nH]2)cc1` gave PolyA inhibitor inactive, NALP3 yeast inh inactive, EBNA-1 inh inactive, dFosB act-1 inactive, ZTA DNA inh inactive and NALP1 yeast inh inactive.
For Cc1ccccc1Nc1nnc(SCc2nc3ccccc3c(=O)[nH]2)s1 the results were PolyA inhibitor inactive, NALP3 yeast inh inactive, EBNA-1 inh inactive, ZTA DNA inh inactive and NALP1 yeast inh inactive.
Screening CCN(CC)Cc1cc2[nH]c3c4ccc(Cl)cc4ncc3c2cc1OC returned PolyA inhibitor inactive, NALP3 yeast inh inactive, dFosB act-1 24, NALP1 yeast inh inactive and dFosB act-2 inactive.
Screening CC(CCc1ccco1)NC(=O)CCc1nnc2ccc(NCc3ccccc3Cl)nn12 (configuration not stated) returned PolyA inhibitor inactive, NALP3 yeast inh inactive, EBNA-1 inh inactive, dFosB act-1 22, ZTA DNA inh inactive, NALP1 yeast inh inactive and dFosB act-2 inactive.
Screening O=C(CN1C(=O)c2ccccc2S1(=O)=O)Nc1cc(S(=O)(=O)N2CCCCC2)ccc1Cl returned NALP3 yeast inh inactive and dFosB act-1 inactive.
`O=C(COC(=O)c1cc(Br)ccc1O)NNC(=O)c1ccc(Cl)cc1` gave PolyA inhibitor inactive, NALP3 yeast inh inactive, EBNA-1 inh inactive, dFosB act-1 26, ZTA DNA inh inactive and dFosB act-2 inactive.
`O=C(NC(C(=O)N/N=C/c1ccncc1)c1n[nH]c(=O)c2ccccc12)c1ccccc1` (configuration not stated) gave PolyA inhibitor inactive, NALP3 yeast inh inactive, EBNA-1 inh inactive, dFosB act-1 inactive, ZTA DNA inh inactive and NALP1 yeast inh inactive.
`O=C(Oc1cccc(-n2cnnn2)c1)c1sc2ccccc2c1Cl` gave PolyA inhibitor inactive, NALP3 yeast inh inactive, EBNA-1 inh inactive, dFosB act-1 143, ZTA DNA inh inactive, NALP1 yeast inh inactive and dFosB act-2 inactive.
Screening O=C(Nc1cccc(Cl)c1)c1cccc(Oc2ccc([N+](=O)[O-])cc2Cl)c1 returned PolyA inhibitor inactive, NALP3 yeast inh inactive, EBNA-1 inh inactive, dFosB act-1 inactive, ZTA DNA inh inactive and NALP1 yeast inh inactive.
`Cc1nc(-c2cccc(NC(=O)c3ccc(-n4cccn4)cc3)c2)cs1` gave NALP3 yeast inh inactive, dFosB act-1 inactive and ZTA DNA inh inactive.
`CCSc1nnnn1-c1ccccc1` gave PolyA inhibitor inactive, NALP3 yeast inh inactive, EBNA-1 inh inactive, dFosB act-1 inactive, ZTA DNA inh inactive and NALP1 yeast inh inactive.

Screening data as filed in PubChem BioAssay.
